This is an account of results in PubChem BioAssay (Tox21).

“And” between values parts separate entries of the source, which are not always exact repeats. Equal entries are not always repeated. Records with an inconclusive call do not appear. Some structures have more than one record in an assay (separate samples or runs), and their calls can disagree. The source made the active and inactive calls. The call rests on the fitted dose curve; in most records, active means well fitted cell-killing curve with a large enough effect in the repeat runs; inconclusive means weak or mixed curves; inactive means no such curve, though single readings can be large or run the other way.
Potency means the concentration at half of the fitted maximal effect.

This assay is described as follows: qHTS assay for identifying genotoxic compounds that show differential cytotoxicity against isogenic chicken DT40 cell lines with known DNA damage response pathways - Rad54/Ku70 mutant cell line (AID 743015). Further: nearly all actives have a fitted effect of over 60% in size. Particulars: DT40 Rad54/Ku70 mutant viability, CellTiter-Glo, 40 h; series mostly up to 66.8 µM. The text has this: National Center for Advancing Translational Sciences [NCATS]
NIH Chemical Genomics Center [NCGC]
U.S. Environmental Protection Agency [EPA]
National Institutes of Environmental Health Sciences [NIEHS]
National Toxicology Program [NTP]
U.S. Food and Drug Administration [FDA]
DNA repair pathways play a critical role in cellular homeostasis by repairing DNA damage induced by endogenous processes and xenobiotics. Isogenic chicken DT40 cell lines deficient in different DNA repair pathways can be used to identify genotoxic compounds and aid in characterizing the nature of the DNA damage induced. Two DNA repair-deficient cell lines with disrupted genes, Rad54/Ku70 or Rev3, were used to screen the Tox21 10K compound library. Possible genotoxicity was based on the presence of a significant increase in cytotoxicity in one or more of the DNA repair-deficient cell lines compared to that observed in the parental DNA repair-proficient cell line. CellTiter Glo viability assay (Promega, Madison, WI) was used to measure cell viability in these cells after compound treatment. This assay includes the data from the Rad54/Ku70 mutant cell line.
Tox21 Assay Protocol Summary:
300 DT40 mutant cells in 5 uL/well were dispensed into white, solid-bottom 1536-well plates using a Multidrop Combi (ThermoFisher Scientific, Waltham, MA) dispenser. After the assay plates were incubated at 37 C/5% CO2 for approximately 0.5 hour, 23 nL of compounds dissolved in DMSO, positive controls or DMSO only was transferred into the assay plate by a pintool work station (Kalypsys, San Diego, CA). The assay plates were incubated at 37 C/5% CO2 for 40 hours. After 5 uL per well of CellTiter-Glo reagent was added into each well of the assay plates, the plates were incubated for 30 min at room temperature and the luminescence intensity of the plates was measured using a ViewLux (PerkinElmer, Shelton, CT) plate reader.
Background: qHTS replaces the single test concentration by a dilution series.
Consider `CCCCCCCCCCCCBr`, for which the Potency was 30.6 µM (active).

For the compound `CCN(CC)c1c([N+](=O)[O-])cc(C(F)(F)F)c(N)c1[N+](=O)[O-]`, the Potency was 17.2 µM (active).

In the case of `CN(C)[C@@H]1C(=O)C(C(N)=O)=C(O)[C@@]2(O)C(=O)C3=C(O)c4c(O)ccc(Cl)c4[C@@](C)(O)[C@H]3C[C@@H]12`, the Potency result is “inactive and 62.4 µM (active)”.

For the compound `C1CCC2CCCCC2C1` (stereo not given), the Potency entry is “inactive”.

As for `O=C(CCl)Nc1ccccc1`, the Potency is 5.45 µM (active).

In the case of `CC(C)(C)OO`, the Potency result was “inactive”.

Turning to `Oc1ccc(C2(c3ccc(O)cc3)c3ccccc3-c3ccccc32)cc1`, the Potency is 54.5 µM (active).

As to `CCOCn1c(-c2ccc(Cl)cc2)c(C#N)c(Br)c1C(F)(F)F`, the Potency was 1.54 µM (active).

Take `CC1(c2ccc(Oc3ccccc3)cc2)OC(=O)N(Nc2ccccc2)C1=O` (stereo not given): the Potency is 0.774 µM (active).

As for `O=c1oc2ccccc2c(O)c1Cc1c(O)c2ccccc2oc1=O`, the Potency entry is “inactive”.

Turning to `O=[N+]([O-])c1ccc2ccc3cccc4ccc1c2c34`, the Potency result is “inactive”.

On to `O=c1ssc(Cl)c1Cl`, for which the Potency was 3.44 µM (active).

With `Clc1ccc(CSC(Cn2ccnc2)c2ccc(Cl)cc2Cl)cc1` (stereo not given), the Potency was 12.7 µM (active).

For the compound `C=CC(=O)OCCCCOC(=O)C=C`, the Potency was 27.3 µM (active).

Regarding `O=c1[nH]c2ccccc2n1C1CCN(CCCC(c2ccc(F)cc2)c2ccc(F)cc2)CC1`, the Potency is 8.41 µM (active) and 9.69 µM (active).

Regarding `Clc1ccc(CO/N=C(\Cn2ccnc2)c2ccc(Cl)cc2Cl)c(Cl)c1`, the Potency is 21.1 µM (active).

As to `C=CC(=O)OCC(COC(=O)C=C)(COC(=O)C=C)COC(=O)C=C`, the Potency was 0.686 µM (active).

On to `COc1cc(C=O)cc2c1[C@H](COC(N)=O)[C@]1(OC(C)=O)ON2C[C@H]2[C@@H]1N2C(C)=O`, for which the Potency is 0.0069 µM (active).

Regarding `COC12CC[C@@]3(C[C@@H]1C(C)(O)C(C)(C)C)[C@H]1Cc4ccc(O)c5c4[C@@]3(CCN1CC1CC1)[C@H]2O5` (stereo not given in full), the Potency was 48.2 µM (active).

With `Cc1cc(C(C)(C)c2cc(C)c(O)c(C)c2)cc(C)c1O`, the Potency is 26.4 µM (active).

For `COc1ccc(/C(=C/C(=O)N2CCOCC2)c2ccc(Cl)cc2)cc1OC`, the Potency is 30.6 µM (active).

With `CC(C)[C@H](C(=O)OC(C#N)c1cccc(Oc2ccccc2)c1)c1ccc(OC(F)F)cc1` (stereo not given in full), the Potency was 27.3 µM (active).

As for `CC(C)(O)c1cnn2c(-c3ccc(F)c(-c4c(F)cccc4C#N)c3)cnc2n1`, the Potency is 21.7 µM (active).

For `Clc1ccc(C(c2ccccc2Cl)C(Cl)(Cl)Cl)cc1` (stereo not given), the Potency was 28.4 µM (active).

For `CC(Cc1ccc(C(C)(C)C)cc1)CN1C[C@@H](C)O[C@@H](C)C1` (stereo not given in full), the Potency is 4.86 µM (active).

With `CC(=O)OC1(c2ccccc2)CCN(CCc2ccccc2)CC1`, the Potency is 4.43 µM (active).

As to `N#C/C=C/C#N`, the Potency entry was “inactive”.

`CCOP(=S)(OCC)OC(Cl)C(Cl)(Cl)Cl` (stereo not given): the Potency entry is “inactive”.

For `OC(c1ccc(Cl)cc1)(c1ccc(Cl)cc1)C(Cl)(Cl)Cl`, the Potency was 48.6 µM (active).

In the case of `CSCCCN=C=S`, the Potency was 43.3 µM (active).

For the compound `COc1cccc(C(=O)CCN[C@@H](C)[C@H](O)c2ccccc2)c1`, the Potency was 13.3 µM (active).

On to `Oc1cc(Cl)c(Cl)c(Cl)c1`, for which the Potency entry is “inactive”.

As to `Clc1ccc(-c2ccc(Cl)c(Cl)c2Cl)c(Cl)c1Cl`, the Potency result was “inactive”.

With `CCCSP(=O)(OCC)SCCC`, the Potency is 39.9 µM (active).

With `Oc1ccc(C(c2ccc(O)cc2)(C(F)(F)F)C(F)(F)F)cc1`, the Potency entry is “inactive and 48.6 µM (active)”.

On to `CCC(C)c1cc([N+](=O)[O-])cc([N+](=O)[O-])c1OC(=O)C=C(C)C` (stereo not given), for which the Potency is 19.3 µM (active).

In the case of `Cc1cc(C(F)(C(F)(F)F)C(F)(F)F)ccc1NC(=O)c1cccc(I)c1C(=O)NC(C)(C)CS(C)(=O)=O`, the Potency is 30.8 µM (active).

As for `ClC1=C(Cl)C2(Cl)C3C(Cl)C=CC3C1(Cl)C2(Cl)Cl` (stereo not given), the Potency was 68.6 µM (active).

Regarding `C[C@H]1O[C@@H](O[C@H]2[C@@H](O)C[C@H](O[C@H]3[C@@H](O)C[C@H](O[C@H]4CC[C@@]5(C)[C@H](CC[C@@H]6[C@@H]5CC[C@]5(C)[C@@H](C7=CC(=O)OC7)CC[C@]65O)C4)O[C@@H]3C)O[C@@H]2C)C[C@H](O)[C@@H]1O`, the Potency was 473 nM (active) and 308 nM (active).

For `O=S(=O)(c1ccc(Cl)cc1)c1ccc(Cl)cc1`, the Potency is 52.8 µM (active).
